The supplement of paper PMC11219838
A number with no mark means an inactive call.

Columns and labels:
Conditions in all cases: 60 µM; 5 days; temperature: 20 °C
Meloidogyne hapla J2 = experiment: proportion of mobile M. hapla J2 relative to DMSO control (fraction of DMSO control); higher = more viable, less nematicidal, active = 0.7 or less
In short: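 Compound was pinned to 60 µM final (0.6% v/v DMSO) into 96-well wells, each holding about 25 M. hapla J2 in distilled water. Plates were sealed and shaken for 5 days at 20 °C and 200 rpm, then given 2 µL 1 M NaOH per well. Microscopic mobility scores were normalised to the mean of the plate's own DMSO wells, eight per plate, with two biological replicates averaged.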

[1] = test system: Caenorhabditis elegans dauer (daf-2(e1370)); experiment: proportion of mobile C. elegans dauer larvae relative to DMSO control (fraction of DMSO control); higher = more viable, less nematicidal, active = 0.63 or less; extreme values may be limits of the assay
In short: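 Compound was added by pinning to 60 µM final, giving 0.6% v/v DMSO, in 96-well plates containing about 20 C. elegans dauers per well in liquid NGM. These dauers came from synchronized larvae held on MYOB plates with E. coli OP50 for 48 h at 25 °C. Plates were sealed and shaken at 200 rpm at 20 °C for 5 days. Under a dissection microscope, the proportion of mobile worms was scored relative to DMSO wells, and two biological replicates were averaged.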

Ditylenchus dipsaci = experiment: proportion of mobile D. dipsaci (mixed stage) relative to DMSO control (fraction of DMSO control); higher = more viable, less nematicidal, active = 0.86 or less; extreme values may be limits of the assay
In short: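 Mobility values are relative to DMSO controls and are averages of two biological replicates. For each well of a 96-well plate, about 20 D. dipsaci worms, grown on pea plants in Gamborg B-5 agar and funnel-extracted into water, were dispensed in distilled water. Plates received pinned compound at 60 µM final with 0.6% v/v DMSO and were sealed and shaken at 200 rpm for 5 days at 20 °C before 2 µL 1 M NaOH was added and mobile worms were scored by microscope.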

SMILES	proportion of mobile M. hapla J2 (Meloidogyne hapla J2)	proportion of mobile C. elegans dauer larvae [1]	proportion of mobile D. dipsaci (Ditylenchus dipsaci)
COc1cccc(-c2nnc(SCC(=O)Nc3ccccc3)o2)c1	1.03	1	1
O=C(CSc1nnc(-c2ccccc2)o1)OCc1ccccc1	0.999	1	1
Cc1ccccc1OCc1nc(-c2ccc(Br)cc2)no1	0.788	1	1
O=C(CSc1nnc(-c2cccc(Cl)c2)o1)N1CCCCC1	1	1	1
O=C(CSc1nnc(-c2cccc3ccccc23)o1)Nc1cccc(F)c1	0.999	1	1
c1ccc(-c2nnc(SCc3nc4ccccc4[nH]3)o2)cc1	1.04	1	1
Cc1cccc(-c2noc(COc3ccc(Br)cc3)n2)c1	0.882	1	1
COc1ccccc1OCc1nc(-c2ccccc2)no1	0.973	1	1
FC(F)(F)c1cccc(-c2noc(-c3cccnc3)n2)c1	0.813	1	0.914
Clc1ccc(SCc2nc(-c3ccccn3)no2)cc1	0.0259 (active)	0.5 (active)	1
CNC(=O)c1ccccc1-c1nc(-c2ccc(Cl)cc2)no1	0.985	1	1
COc1cccc(-c2nc(-c3ccc(C)cc3)no2)c1	0.953	0 (active)	1
O=C(CSc1nnc(-c2ccc(Br)cc2)o1)NC1CCCC1	0.944	1	1
Cc1ccc(-c2noc(-c3ccc4c(c3)OCCO4)n2)cc1	1	0.615 (active)	1
O=C(CSc1nnc(-c2ccccc2)o1)NC1CCCCC1	1.01	1	1
Cc1ccccc1-c1noc(COc2ccccc2)n1	0.764	1	1
CCc1ccc(OCc2nc(-c3cccnc3)no2)cc1	1.04	0.436 (active)	1
Cc1ccccc1CSc1nnc(-c2ccco2)o1	0.547 (active)	0.5 (active)	1
COc1nc(C)ccc1-c1noc(-c2ccc(F)cc2)n1	0.992	1	1
CCOc1nc(-c2ccc(C)cc2)ccc1-c1noc(-c2ccc(F)cc2)n1	0.829	1	1
Cc1cccc(-c2noc(-c3ccccc3Cl)n2)c1	0.894	1	1
